A number with no mark means an inactive call. Inconclusive results are not listed. Entries that show only a call come without a potency. Active and inactive are the calls of the source. Unless noted, the call rests on the fitted dose curve; in most records, active means well fitted curve in the direction sought with a large enough effect in the repeat runs; inconclusive means weak or mixed curves; inactive means no such curve, though single readings can be large; an effect the other way counts as inactive or inconclusive.
What was measured:
[1] = molecular target: Thyrotropin receptor (Homo sapiens) (UniProt P16473); experiment: qHTS assay to identify small molecule antagonists of the thyroid stimulating hormone receptor (TSHR) signaling pathway (AID 1259385; calls by dose curve; further: nearly all actives have a fitted effect of over 20% in size)
Method in brief: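 Antagonist mode: compound-treated TSHR-expressing HEK293 cells were stimulated with 1.5 ng/mL TSH (final) in presence of Ro20-1724 for 30 min at RT. HTRF cAMP detection after 1 h; each compound tested at 15 concentrations, triplicate.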

[2] = qHTS assay to identify small molecule agonists of the estrogen receptor alpha (ER-alpha) signaling pathway in the presence of an antagonist - cell viability counter screen (AID 1259386);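 further: series mostly up to about 92 µM; cells exposed to compounds for 22 h at 37 °C before the viability read; nearly all actives have a fitted effect of over 30% in size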
Method in brief: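 Cytotoxicity was measured in parallel with the ERE-luciferase agonist screen, in the same wells. The cells were VM7Luc4E2, which endogenously express ER-alpha, and treatment was with compounds plus 10.0nM ICI-182,780 for 22hr.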

[3] = molecular target: Progesterone receptor (Homo sapiens) (UniProt P06401); experiment: qHTS assay to identify small molecule agonists of the progesterone receptor (PR) signaling pathway (AID 1346784; calls by dose curve; further: nearly all actives have a fitted effect of over 30% in size)
Method in brief: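 Using charcoal-stripped serum (2%) to limit endogenous steroids, PR-UAS-bla HEK 293T cells received compounds for 16 hr at 37C after 6 hr plating; beta-lactamase FRET fluorescence was recorded following 2 hr substrate loading at room temperature.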

[4] = molecular target: Progesterone receptor (Homo sapiens) (UniProt P06401); experiment: qHTS assay to identify small molecule antagonists of the progesterone receptor (PR) signaling pathway (AID 1346795; active means well fitted inhibition curve with a large enough effect in the signal ratio in the repeat runs, not every such curve was filed as active; the % refers to the signal ratio)
Method in brief: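 Inhibition of R5020-induced (1 nM final) beta-lactamase reporter signal in PR-UAS-bla HEK293T cells was scored by FRET fluorescence after overnight (16 hr) compound treatment.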

[5] = qHTS assay to identify small molecule antagonists of the progesterone receptor (PR) signaling pathway - cell viability counter screen (AID 1346798); further: series mostly up to about 92 µM; nearly all actives have a fitted effect of over 50% in size
Method in brief: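 ATP content as viability readout: CellTiter-Glo luminescence, 30 min room temperature, in PR-UAS-bla HEK293T cells after 16 hr compound/R5020 treatment at 37C and 5% CO2.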

[6] = qHTS assay to identify small molecule agonists of the progesterone receptor (PR) signaling pathway - cell viability counter screen (AID 1346799; calls by dose curve; further: nearly all actives have a fitted effect of over 45% in size)
Method in brief: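 Cytotoxicity in PR-bla HEK293T cells: 16 h compound, 37C; CellTiter-Glo added post-FRET read; luminescence after 30 min RT.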

[7] = qHTS assay to identify small molecule antagonists of the TGF-beta/Smad signaling pathway - cell viability counter screen (AID 1346824); further: nearly all actives have a fitted effect of over 50% in size
Method in brief: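 Cytotoxicity counter-screen run in the same wells as the beta-lactamase Smad reporter read: CellTiter-Glo luminescence after 30 min at room temperature. HEK 293T SBE-bla cells had 5 hr compound exposure at 37 C with TGF-beta1 (0.25 ng/mL stock).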

[8] = qHTS assay to identify small molecule agonists of the TGF-beta/Smad signaling pathway - cell viability counter screen (AID 1346829); further: top concentration of the series differs between compounds; nearly all actives have a fitted effect of over 45% in size
Method in brief: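 Luminescence from CellTiter-Glo, read after a 30 min room-temperature incubation, gives cell viability of SBE-bla HEK 293T cells treated 5 hr with compounds at 37 C.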

[9] = qHTS assay to identify small molecule agonists of the TGF-beta/Smad signaling pathway (AID 1346859; active means well fitted activation curve with a large enough effect in the signal ratio in the repeat runs, not every such curve was filed as active; the % refers to the signal ratio; further: series mostly up to about 77 µM)
Method in brief: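 Stable Smad binding element-beta-lactamase HEK 293T cells; 5 hr compound exposure at 37 C under 5% CO2; 2 hr room-temperature substrate step; fluorescence excited at 405 nm, collected at 460 nm and 530 nm.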

[10] = molecular target: Thyrotropin-releasing hormone receptor (Homo sapiens) (UniProt P34981); experiment: qHTS assay to identify small molecule antagonists of the thyrotropin-releasing hormone receptor (TRHR) signaling pathway (AID 1346877; active means well fitted inhibition curve with a large enough effect in the repeat runs, not every such curve was filed as active; further: series mostly up to about 51 µM)
Method in brief: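 Antagonism is measured as suppression of the calcium response to 1 nM TRH in TRHR-HEK293 cells that have been dye-loaded for 2 h at 37 °C after overnight plating. Each compound is tested at 15 concentrations in triplicate.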

[11] = molecular target: Thyrotropin-releasing hormone receptor (Homo sapiens) (UniProt P34981); experiment: qHTS assay to identify small molecule agonists of the thyrotropin-releasing hormone receptor (TRHR) signaling pathway (AID 1346891; calls by dose curve;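 further: HEK293 cells expressing TRHR with calcium dye readout; series mostly up to about 58 µM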)
Method in brief: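 In 1536-format, 1500 TRHR-Hek293 cells per well grew 18 h, took up calcium dye for 2 h at 37 °C, received compound, and were read kinetically; 15-point titrations, triplicates.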

[12] = Human pregnane X receptor (PXR) small molecule agonists, qHTS cell viability counter screen (AID 1346977); further: nearly all actives have a fitted effect of over 50% in size
Method in brief: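 Readout is CellTiter-Fluor fluorescence from PXR-Luc HepG2 cells. Plated cells rested 5hr, then were treated with compounds for 24hr at 37C and 5% CO2, with reagent present during the last hour.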

[13] = Caspase-3/7 induction in HepG2 cells by small molecules, qHTS assay (AID 1346978); further: nearly all actives have a fitted effect of over 15% in size
Method in brief: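 Caspase-3/7 induction was measured by Caspase-Glo 3/7 luminescence (30 min, room temperature) after a 17 hr compound exposure of wild-type HepG2 cells seeded at 2,000 per well and pre-incubated 5 hr.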

[14] = Caspase-3/7 induction in CHO-K1 cells by small molecules, qHTS cell viability counter screen (AID 1346979); further: nearly all actives have a fitted effect of over 35% in size
Method in brief: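 To flag cytotoxic compounds, treated CHO-K1 wild-type cells were given CellTiter-Fluor at 16hr and read fluorescently after 1hr at 37C; the caspase-3/7 luminescence was measured in these same wells.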

[15] = Caspase-3/7 induction in CHO-K1 cells by small molecules, qHTS assay (AID 1346980); further: nearly all actives have a fitted effect of over 15% in size
Method in brief: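 Luminescent Caspase-Glo 3/7 read (30min, room temperature) quantified apoptosis induction. Cells were wild-type CHO-K1, treated with compound for 17hr at 37 C and 5% CO2.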

[16] = Caspase-3/7 induction in HepG2 cells by small molecules, qHTS cell viability counter screen (AID 1346981); further: series mostly up to about 92 µM; nearly all actives have a fitted effect of over 30% in size
Method in brief: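 Cell viability is measured as a cytotoxicity counter screen alongside the Caspase-Glo 3/7 readout in identical wells. Wild-type HepG2 cells are treated with test compounds for 16 hr at 37 C before CellTiter-Fluor addition and a 1-hr incubation.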

[17] = molecular target: Nuclear receptor subfamily 1 group I member 2 (Rattus norvegicus) (UniProt Q9R1A7); experiment: Rat pregnane X receptor (rPXR) activation by small molecules, qHTS assay (AID 1346983); settings: rPXR luciferase reporter cells, One-Glo luminescence, 24 h; max activation: active compounds read high; further: nearly all actives have a fitted effect of over 20% in size
Method in brief: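 Luminescent readout (One-Glo luciferase, 30 min room temperature) followed 24 hr compound treatment at 37 C of rPXR cells plated 2,000 per well and preincubated 5hr; qHTS format with compounds delivered in DMSO.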

[18] = molecular target: Nuclear receptor subfamily 1 group I member 2 (Homo sapiens) (UniProt O75469); experiment: Human pregnane X receptor (PXR) activation by small molecules, qHTS assay (AID 1346985); further: nearly all actives have a fitted effect of over 40% in size
Method in brief: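 DPX-2 cells (HepG2 co-transfected with a PXR response element and a CYP3A4-promoter luciferase construct) were seeded at 2,000 per well, rested 5 hr at 37C, then exposed to DMSO-dissolved compounds for 24 hr. Activation was read as luciferase luminescence.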

[19] = molecular target: Cytochrome P450 2D6 (Homo sapiens) (UniProt P10635); experiment: Cytochrome P450 Family 2 Subfamily D Member 6 (CYP2D6) small molecule antagonists: luciferase reporter qHTS assay (AID 1671196); further: nearly all actives have a fitted effect of over 50% in size; further: potency means the concentration at half of the fitted maximal effect
Method in brief: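 Enzyme and proluciferin substrate were first combined with test chemical for 10 min at room temperature. Adding NADPH regeneration solution started a 1 h reaction, stopped with luciferin detection reagent and read by luminescence 20 min later.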

[20] = molecular target: Nuclear receptor subfamily 1 group I member 2 (Homo sapiens) (UniProt O75469); experiment: Human pregnane X receptor (PXR) small molecule agonists, qHTS assay (AID 1346982); further: nearly all actives have a fitted effect of over 35% in size
Method in brief: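 Cells: HepG2 stably carrying PXR-Luc. Medium held 5% charcoal-stripped FBS. Compounds in DMSO added after 5 hr plating, incubated 24 hr, then luminescence quantified with ONE-Glo.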

Cytochrome P450 2D6 (Homo sapiens), sequence (P10635 whole entry, looked up): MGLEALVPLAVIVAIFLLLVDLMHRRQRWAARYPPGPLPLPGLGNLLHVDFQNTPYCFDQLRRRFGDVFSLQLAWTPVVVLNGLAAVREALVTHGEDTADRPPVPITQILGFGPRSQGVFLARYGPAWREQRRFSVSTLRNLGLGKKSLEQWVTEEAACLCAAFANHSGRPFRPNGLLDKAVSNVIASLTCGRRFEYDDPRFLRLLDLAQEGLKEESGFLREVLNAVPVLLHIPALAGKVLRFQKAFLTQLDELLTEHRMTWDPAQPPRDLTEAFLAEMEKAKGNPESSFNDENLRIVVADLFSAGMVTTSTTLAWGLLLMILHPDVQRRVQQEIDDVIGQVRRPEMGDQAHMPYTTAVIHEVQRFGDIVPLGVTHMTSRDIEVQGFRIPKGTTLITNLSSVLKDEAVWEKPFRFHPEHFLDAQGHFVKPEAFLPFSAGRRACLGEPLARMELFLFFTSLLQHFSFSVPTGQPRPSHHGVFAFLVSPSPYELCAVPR
Nuclear receptor subfamily 1 group I member 2 (Rattus norvegicus), sequence (Q9R1A7 whole entry, looked up): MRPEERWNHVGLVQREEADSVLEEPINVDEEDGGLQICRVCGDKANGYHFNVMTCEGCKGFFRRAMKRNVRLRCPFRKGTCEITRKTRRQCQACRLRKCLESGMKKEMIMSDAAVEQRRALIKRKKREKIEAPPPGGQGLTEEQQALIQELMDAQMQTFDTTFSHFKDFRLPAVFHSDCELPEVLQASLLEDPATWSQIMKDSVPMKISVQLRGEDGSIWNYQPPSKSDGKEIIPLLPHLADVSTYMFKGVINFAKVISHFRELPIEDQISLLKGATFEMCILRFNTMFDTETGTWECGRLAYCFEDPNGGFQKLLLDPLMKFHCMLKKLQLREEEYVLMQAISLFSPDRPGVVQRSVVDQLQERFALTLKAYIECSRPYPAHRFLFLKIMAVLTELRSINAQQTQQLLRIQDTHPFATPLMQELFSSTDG
Nuclear receptor subfamily 1 group I member 2 (Homo sapiens), sequence (O75469 whole entry, looked up): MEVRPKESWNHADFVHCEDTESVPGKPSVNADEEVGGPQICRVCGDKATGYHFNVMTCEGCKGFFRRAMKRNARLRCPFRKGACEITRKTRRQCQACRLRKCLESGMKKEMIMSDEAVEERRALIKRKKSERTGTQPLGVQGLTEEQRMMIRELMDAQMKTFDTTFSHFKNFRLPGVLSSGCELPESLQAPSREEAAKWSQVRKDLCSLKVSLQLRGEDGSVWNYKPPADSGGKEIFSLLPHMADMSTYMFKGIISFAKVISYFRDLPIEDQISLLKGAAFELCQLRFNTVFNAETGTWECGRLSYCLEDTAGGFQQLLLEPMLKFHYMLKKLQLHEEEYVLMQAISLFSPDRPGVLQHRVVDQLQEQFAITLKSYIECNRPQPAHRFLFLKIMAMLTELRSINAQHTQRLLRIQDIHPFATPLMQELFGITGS
Thyrotropin-releasing hormone receptor (Homo sapiens), sequence (P34981 whole entry, looked up): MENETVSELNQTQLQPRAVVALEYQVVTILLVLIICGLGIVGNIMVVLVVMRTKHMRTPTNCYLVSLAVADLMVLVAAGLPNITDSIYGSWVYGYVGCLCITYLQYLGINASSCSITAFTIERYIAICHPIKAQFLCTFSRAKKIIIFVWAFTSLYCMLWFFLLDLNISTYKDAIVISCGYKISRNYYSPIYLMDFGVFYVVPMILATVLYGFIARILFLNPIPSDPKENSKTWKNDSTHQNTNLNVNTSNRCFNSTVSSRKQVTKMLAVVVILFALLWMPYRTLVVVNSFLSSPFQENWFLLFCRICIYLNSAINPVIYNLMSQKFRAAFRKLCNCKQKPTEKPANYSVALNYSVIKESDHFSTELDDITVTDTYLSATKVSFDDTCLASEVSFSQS
Thyrotropin receptor (Homo sapiens), sequence (P16473 whole entry, looked up): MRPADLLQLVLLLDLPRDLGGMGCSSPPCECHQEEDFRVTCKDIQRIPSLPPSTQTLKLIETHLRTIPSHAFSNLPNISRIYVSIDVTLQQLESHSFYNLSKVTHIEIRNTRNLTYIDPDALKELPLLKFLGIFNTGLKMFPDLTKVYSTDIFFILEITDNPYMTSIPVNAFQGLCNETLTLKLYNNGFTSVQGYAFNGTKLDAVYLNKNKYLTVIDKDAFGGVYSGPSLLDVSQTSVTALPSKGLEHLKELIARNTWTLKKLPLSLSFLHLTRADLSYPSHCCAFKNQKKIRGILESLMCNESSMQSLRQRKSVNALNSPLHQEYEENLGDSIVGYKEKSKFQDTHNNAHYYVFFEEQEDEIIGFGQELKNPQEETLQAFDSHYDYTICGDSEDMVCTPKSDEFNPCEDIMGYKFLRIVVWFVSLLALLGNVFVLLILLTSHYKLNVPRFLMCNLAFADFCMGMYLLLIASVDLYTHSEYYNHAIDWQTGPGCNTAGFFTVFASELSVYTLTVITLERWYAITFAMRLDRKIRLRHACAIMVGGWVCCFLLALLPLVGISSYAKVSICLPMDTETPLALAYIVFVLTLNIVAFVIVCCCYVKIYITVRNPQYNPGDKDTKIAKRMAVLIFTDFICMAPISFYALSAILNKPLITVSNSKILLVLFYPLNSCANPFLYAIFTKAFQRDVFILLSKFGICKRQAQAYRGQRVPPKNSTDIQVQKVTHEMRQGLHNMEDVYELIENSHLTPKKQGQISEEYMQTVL
Progesterone receptor (Homo sapiens), sequence (P06401 whole entry, looked up): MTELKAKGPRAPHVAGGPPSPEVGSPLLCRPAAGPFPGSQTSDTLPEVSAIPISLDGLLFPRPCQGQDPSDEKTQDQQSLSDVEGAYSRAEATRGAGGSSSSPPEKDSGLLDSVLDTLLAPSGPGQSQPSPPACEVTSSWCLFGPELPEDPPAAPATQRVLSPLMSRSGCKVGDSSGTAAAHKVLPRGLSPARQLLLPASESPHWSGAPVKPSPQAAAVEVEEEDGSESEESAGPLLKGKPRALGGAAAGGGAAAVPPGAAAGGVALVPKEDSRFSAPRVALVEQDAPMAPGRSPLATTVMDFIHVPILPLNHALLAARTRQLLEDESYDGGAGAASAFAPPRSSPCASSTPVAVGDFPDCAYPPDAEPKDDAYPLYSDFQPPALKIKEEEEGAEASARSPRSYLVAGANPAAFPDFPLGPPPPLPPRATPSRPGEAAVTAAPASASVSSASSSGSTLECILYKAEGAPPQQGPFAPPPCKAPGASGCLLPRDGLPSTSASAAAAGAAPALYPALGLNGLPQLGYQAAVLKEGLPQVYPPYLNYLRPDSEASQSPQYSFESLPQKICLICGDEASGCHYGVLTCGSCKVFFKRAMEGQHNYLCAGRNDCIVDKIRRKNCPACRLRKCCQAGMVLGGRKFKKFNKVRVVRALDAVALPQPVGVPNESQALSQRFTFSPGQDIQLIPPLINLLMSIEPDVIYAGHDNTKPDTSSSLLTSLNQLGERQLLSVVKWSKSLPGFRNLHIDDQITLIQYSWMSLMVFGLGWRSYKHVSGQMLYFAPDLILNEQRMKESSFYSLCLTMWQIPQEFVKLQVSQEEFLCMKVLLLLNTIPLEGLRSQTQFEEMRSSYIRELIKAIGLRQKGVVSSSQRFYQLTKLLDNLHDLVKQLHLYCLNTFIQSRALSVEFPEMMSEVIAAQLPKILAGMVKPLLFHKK

| SMILES | Potency [1] | Potency [2] | Potency [3] | Potency [4] | Potency [5] | Potency [6] | outcome [7] | outcome [8] | outcome [9] | outcome [10] | outcome [11] | Potency [12] | Potency [13] | Potency [14] | Potency [15] | Potency [16] | max activation [17] [%] | Potency [18] | Potency [19] | Potency [20] |
| --- | --- | --- | --- | --- | --- | --- | --- | --- | --- | --- | --- | --- | --- | --- | --- | --- | --- | --- | --- | --- |
| CCc1ccc(C(=O)C(C)CN2CCCCC2)cc1 (stereo unspecified) | inactive | inactive | inactive | inactive | inactive | inactive | inactive | inactive | inactive | inactive | inactive | inactive | inactive | inactive | inactive | inactive | -6.71 | inactive | 490 nM (active) | – |
| CC(=O)Nc1ccccc1O | inactive | inactive | inactive | inactive | inactive | inactive | inactive | inactive | inactive | inactive | inactive | inactive | inactive | inactive | inactive | inactive | – | – | – | – |
| C/C=C1\[C@H]2C=C(C)C[C@]1(N)c1ccc(=O)[nH]c1C2 | inactive | inactive | inactive | inactive | inactive | inactive | inactive | inactive | inactive | inactive | inactive | inactive | inactive | inactive | inactive | inactive | -1.47 | inactive | inactive | inactive |
| COc1cccc([C@H](O)C2CCN(CCc3ccc(F)cc3)CC2)c1OC | inactive | inactive | inactive | inactive | inactive | inactive | inactive | inactive | inactive | inactive | inactive | – | inactive | inactive | inactive | inactive | – | – | 2000 nM (active) | inactive |
| CC(C)(C)NCC(O)COc1ccc(NC(=O)NC2CCCCC2)cc1 (stereo unspecified) | inactive | inactive | inactive | inactive | inactive | inactive | inactive | inactive | inactive | inactive | inactive | inactive | inactive | inactive | inactive | inactive | 0.0743 | – | inactive | inactive |
| CC(C)(C)c1cc(C=O)cc(C(C)(C)C)c1O | inactive | inactive | inactive | inactive | inactive | inactive | inactive | inactive | inactive | inactive | inactive | inactive | inactive | inactive | inactive | inactive | – | – | inactive | – |
| N#C[C@@H]1CC(F)(F)CN1C(=O)CNC1CC2CCC(C1)N2c1ncccn1 (stereo partly specified) | inactive | inactive | inactive | inactive | inactive | inactive | inactive | inactive | inactive | – | – | – | inactive | inactive | inactive | inactive | – | – | 12600 nM (active) | – |
| O=C(c1ccc(Cl)cc1)c1ccc(Cl)cc1 | inactive | inactive | inactive | inactive | inactive | inactive | – | inactive | inactive | inactive | inactive | – | – | inactive | inactive | inactive | – | – | inactive | – |

Reference: PubChem BioAssay (Tox21)
